According to PubChem BioAssay (NCI):
Compounds without any hit were thinned out: in the full panel of roughly 83,000, 20% have a hit.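 The test compound was applied at a single concentration to cells in 96-well plates for 48 hours, and percent growth was recorded.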 Values without a mark were called inactive. Activity calls are given as the source filed them. The calls were made as follows: active = growth percent below 10; inactive = the rest.

How the values were obtained:
Assay in all cases: NCI-60 one-dose screen, 48 h (100 = growth as untreated, 0 = no growth, -100 = all killed)
Conditions in all cases: 10 µM
K-562 leukemia = tested on: K-562 leukemia
MALME-3M melanoma = tested on: MALME-3M melanoma
MDA-MB-231 breast = tested on: MDA-MB-231 breast
RXF 393 renal = tested on: RXF 393 renal
SF-268 CNS = tested on: SF-268 CNS
SF-295 CNS = tested on: SF-295 CNS
SF-539 CNS = tested on: SF-539 CNS
UACC-257 melanoma = tested on: UACC-257 melanoma
HCT-15 colon = tested on: HCT-15 colon
HT29 colon = tested on: HT29 colon
SNB-75 CNS = tested on: SNB-75 CNS
SNB-19 CNS = tested on: SNB-19 CNS
PC-3 prostate = tested on: PC-3 prostate
SK-MEL-5 melanoma = tested on: SK-MEL-5 melanoma
UACC-62 melanoma = tested on: UACC-62 melanoma
LOX IMVI melanoma = tested on: LOX IMVI melanoma
SK-MEL-28 melanoma = tested on: SK-MEL-28 melanoma
DU-145 prostate = tested on: DU-145 prostate
M14 melanoma = tested on: M14 melanoma
U251 CNS = tested on: U251 CNS

Nc1c(Br)cc(Br)c2c1[nH]c(=O)c1ccccc12
growth (K-562 leukemia): 78.4%
growth (MALME-3M melanoma): 47.8%
growth (MDA-MB-231 breast): 54.8%
growth (RXF 393 renal): 26.2%
growth (SF-268 CNS): 76.9%
growth (SF-295 CNS): 73.1%
growth (SF-539 CNS): 83.7%
growth (UACC-257 melanoma): 87.9%
growth (HCT-15 colon): 75.2%
growth (HT29 colon): 98.4%
growth (SNB-75 CNS): -33.9% (active)
growth (SNB-19 CNS): 94.1%
growth (PC-3 prostate): 80.3%
growth (SK-MEL-5 melanoma): 71.3%
growth (UACC-62 melanoma): 87.6%
growth (LOX IMVI melanoma): 83.7%
growth (SK-MEL-28 melanoma): 86.8%

CC(C)[N+]1(C)C2CC[C@@H]1CC(OC(=O)C(CO)c1ccccc1)C2 (some centres not stated)
growth (DU-145 prostate): 117%
growth (MALME-3M melanoma): 103%
growth (MDA-MB-231 breast): 98.8%
growth (RXF 393 renal): 120%
growth (UACC-257 melanoma): 96.9%
growth (M14 melanoma): 110%
growth (HCT-15 colon): 107%
growth (HT29 colon): 106%
growth (PC-3 prostate): 92.4%
growth (SK-MEL-5 melanoma): 95.6%
growth (UACC-62 melanoma): 108%
growth (LOX IMVI melanoma): 94.5%
growth (SK-MEL-28 melanoma): 122%

Nc1nc(N)c(N)c(Nc2ccc(CCO)cc2)n1
growth (DU-145 prostate): 102%
growth (MDA-MB-231 breast): 95.3%
growth (RXF 393 renal): 109%
growth (SF-268 CNS): 103%
growth (SF-295 CNS): 105%
growth (SF-539 CNS): 111%
growth (UACC-257 melanoma): 103%
growth (M14 melanoma): 97.2%
growth (HCT-15 colon): 115%
growth (HT29 colon): 104%
growth (SNB-19 CNS): 124%
growth (U251 CNS): 96.6%
growth (PC-3 prostate): 96.8%
growth (SK-MEL-5 melanoma): 99.4%
growth (UACC-62 melanoma): 97.5%
growth (LOX IMVI melanoma): 97.2%
growth (SK-MEL-28 melanoma): 113%

CN(C)c1ncnc2c1nnn2C1OC(CO)C(O)C1O (configuration not stated)
growth (DU-145 prostate): 15.9%
growth (MALME-3M melanoma): -10.4% (active)
growth (MDA-MB-231 breast): 36.5%
growth (RXF 393 renal): -2.59% (active)
growth (SF-268 CNS): 24.9%
growth (SF-295 CNS): 6.4% (active)
growth (SF-539 CNS): -2.72% (active)
growth (UACC-257 melanoma): 11.8%
growth (M14 melanoma): -13.2% (active)
growth (HCT-15 colon): 7.45% (active)
growth (HT29 colon): 0.427% (active)
growth (SNB-75 CNS): 28.3%
growth (SNB-19 CNS): 33.9%
growth (PC-3 prostate): 21.7%
growth (SK-MEL-5 melanoma): -12.6% (active)
growth (UACC-62 melanoma): -32.9% (active)
growth (LOX IMVI melanoma): 9.03% (active)
growth (SK-MEL-28 melanoma): 12.6%

CC(=O)O[C@@]12CO[C@@H]1C[C@H](O)[C@@]1(C)C(=O)[C@H](O)C3=C(C)[C@@H](OC(=O)[C@H](O)[C@@H](NC(=O)OC(C)(C)C)c4ccccc4)C[C@@](O)([C@@H](OC(=O)c4ccccc4)C12)C3(C)C (some centres not stated)
growth (DU-145 prostate): -10.4% (active)
growth (MALME-3M melanoma): 76.5%
growth (MDA-MB-231 breast): 45.5%
growth (RXF 393 renal): 23.7%
growth (SF-268 CNS): 51.8%
growth (SF-295 CNS): -23% (active)
growth (SF-539 CNS): 23%
growth (UACC-257 melanoma): 74%
growth (M14 melanoma): 36%
growth (HCT-15 colon): 16.5%
growth (HT29 colon): 6.02% (active)
growth (SNB-75 CNS): -2.3% (active)
growth (SNB-19 CNS): 37.8%
growth (U251 CNS): 24.2%
growth (PC-3 prostate): 31.7%
growth (SK-MEL-5 melanoma): 28.6%
growth (LOX IMVI melanoma): 44.6%
